What follows are sequences tested against T1, ETS2 (Homo sapiens, UniProt P15036 1-469) (assay: DAPPL (digital affinity profiling via proximity ligation, sequencing); 10 mM Tris-HCl pH 7.5, 50 mM NaCl, 1 mM DTT, 4% glycerol, room temperature, 30 min; GST-TFs on glutathione beads, 16-mer random dsDNA library, 0.1% formaldehyde crosslink after washing; high values mean tight binding). Conditions: protein: recombinant; tags: N-terminal GST; dsDNA, one strand shown.
T1 sequence: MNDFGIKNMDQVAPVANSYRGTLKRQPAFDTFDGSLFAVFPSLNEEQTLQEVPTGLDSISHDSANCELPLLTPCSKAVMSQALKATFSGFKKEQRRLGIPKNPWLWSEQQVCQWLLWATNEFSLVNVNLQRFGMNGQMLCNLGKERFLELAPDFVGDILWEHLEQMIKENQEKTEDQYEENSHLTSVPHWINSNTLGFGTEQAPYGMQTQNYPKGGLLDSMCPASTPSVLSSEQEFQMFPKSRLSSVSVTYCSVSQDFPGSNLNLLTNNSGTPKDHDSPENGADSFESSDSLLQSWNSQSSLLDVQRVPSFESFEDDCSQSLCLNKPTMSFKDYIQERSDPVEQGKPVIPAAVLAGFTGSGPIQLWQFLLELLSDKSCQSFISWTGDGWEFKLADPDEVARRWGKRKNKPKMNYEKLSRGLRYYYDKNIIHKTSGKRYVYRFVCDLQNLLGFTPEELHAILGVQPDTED
In short: (§1)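 GST fusions of human transcription factors were expressed in yeast and captured with glutathione beads. Once given DNA barcodes and pooled alongside a tag-only sample, they were incubated for 30 min at room temperature with 200 nmole of a random double-stranded 16-mer DNA library in Tris/NaCl/DTT/glycerol buffer, then washed, crosslinked (0.1% formaldehyde), proximity-ligated, PCR-amplified and sequenced on an Illumina NextSeq500. The binding signal of each hexamer is its read frequency for a factor divided by its frequency for the tag-only sample.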

TAACCA and ACTGCA are the same in binding signal: 1.12 fold enrichment (6-mer frequency, TF over GST control) for the first, 1.12 fold enrichment (6-mer frequency, TF over GST control) for the second.

Compared with ATTGTC, AGGAAA is higher in binding signal: 1.17 fold enrichment (6-mer frequency, TF over GST control) for the first, 1.48 fold enrichment (6-mer frequency, TF over GST control) for the second.

Going from AGATGC to ATTCAG, the binding signal rises from 1.09 fold enrichment (6-mer frequency, TF over GST control) to 1.14 fold enrichment (6-mer frequency, TF over GST control).

Compared with TTGCAC, CGGTCT is higher in binding signal: 1.11 fold enrichment (6-mer frequency, TF over GST control) for the first, 1.16 fold enrichment (6-mer frequency, TF over GST control) for the second.

Compared with TCCTTA, CCGCTA is lower in binding signal: 1.6 fold enrichment (6-mer frequency, TF over GST control) for the first, 1.32 fold enrichment (6-mer frequency, TF over GST control) for the second.

Going from TGCGAC to CCCCGG, the binding signal falls from 1.19 fold enrichment (6-mer frequency, TF over GST control) to 1.17 fold enrichment (6-mer frequency, TF over GST control).

Going from CACCCG to TGCACC, the binding signal falls from 1.19 fold enrichment (6-mer frequency, TF over GST control) to 1.08 fold enrichment (6-mer frequency, TF over GST control).

Going from TGGGCT to CCAAAT, the binding signal falls from 1.5 fold enrichment (6-mer frequency, TF over GST control) to 1.08 fold enrichment (6-mer frequency, TF over GST control).

Going from ATGTCC to TGATCC, the binding signal falls from 1.58 fold enrichment (6-mer frequency, TF over GST control) to 1.25 fold enrichment (6-mer frequency, TF over GST control).

Going from TACAAG to TTCACA, the binding signal rises from 1.1 fold enrichment (6-mer frequency, TF over GST control) to 1.23 fold enrichment (6-mer frequency, TF over GST control).

The sequences below were run against T2, SPDEF (Homo sapiens, UniProt O95238 1-335) in the same assay as above. Conditions: protein: recombinant; tags: N-terminal GST; dsDNA, one strand shown.
T2 sequence: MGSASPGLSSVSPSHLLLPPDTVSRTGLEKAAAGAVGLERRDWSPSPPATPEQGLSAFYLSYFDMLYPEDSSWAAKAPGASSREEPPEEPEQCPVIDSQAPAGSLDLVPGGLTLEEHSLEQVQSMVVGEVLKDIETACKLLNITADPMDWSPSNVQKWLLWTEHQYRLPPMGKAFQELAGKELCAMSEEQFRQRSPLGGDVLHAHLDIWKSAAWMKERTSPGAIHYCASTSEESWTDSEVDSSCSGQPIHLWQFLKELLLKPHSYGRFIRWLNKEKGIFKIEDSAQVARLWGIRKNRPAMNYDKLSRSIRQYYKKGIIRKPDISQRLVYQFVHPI
In short: as §1

Going from TTTCAA to AATCAG, the binding signal falls from 1.16 fold enrichment (6-mer frequency, TF over GST control) to 1.01 fold enrichment (6-mer frequency, TF over GST control).

Going from TAAAGA to ACATAC, the binding signal rises from 1.04 fold enrichment (6-mer frequency, TF over GST control) to 1.2 fold enrichment (6-mer frequency, TF over GST control).

Compared with GCCTTT, TTTGTC is lower in binding signal: 1.15 fold enrichment (6-mer frequency, TF over GST control) for the first, 1.14 fold enrichment (6-mer frequency, TF over GST control) for the second.

Compared with CCCACG, CTGACA is higher in binding signal: 1.05 fold enrichment (6-mer frequency, TF over GST control) for the first, 1.24 fold enrichment (6-mer frequency, TF over GST control) for the second.

First: ACTGGC
Second: CTCCAT
The binding signal of the first is lower: 1.04 fold enrichment (6-mer frequency, TF over GST control) for the first, 1.39 fold enrichment (6-mer frequency, TF over GST control) for the second.

Going from GCTCTT to CCTCGC, the binding signal rises from 1.34 fold enrichment (6-mer frequency, TF over GST control) to 1.42 fold enrichment (6-mer frequency, TF over GST control).

Going from ATGTGT to ACTCAT, the binding signal rises from 1.23 fold enrichment (6-mer frequency, TF over GST control) to 1.24 fold enrichment (6-mer frequency, TF over GST control).

Going from TAAACA to GTAATC, the binding signal falls from 1.27 fold enrichment (6-mer frequency, TF over GST control) to 1.12 fold enrichment (6-mer frequency, TF over GST control).

Going from CCGATC to TTTGGG, the binding signal rises from 1.22 fold enrichment (6-mer frequency, TF over GST control) to 1.25 fold enrichment (6-mer frequency, TF over GST control).

Going from CCGGAA to ACGACA, the binding signal falls from 6.22 fold enrichment (6-mer frequency, TF over GST control) to 1.26 fold enrichment (6-mer frequency, TF over GST control).

First: TAACCA
Second: ACTGCA
The binding signal of the first is lower: 1.05 fold enrichment (6-mer frequency, TF over GST control) for the first, 1.13 fold enrichment (6-mer frequency, TF over GST control) for the second.

Compared with ATTGTC, AGGAAA is higher in binding signal: 1.17 fold enrichment (6-mer frequency, TF over GST control) for the first, 1.31 fold enrichment (6-mer frequency, TF over GST control) for the second.

First: AGATGC
Second: ATTCAG
The binding signal of the first is lower: 1.03 fold enrichment (6-mer frequency, TF over GST control) for the first, 1.05 fold enrichment (6-mer frequency, TF over GST control) for the second.

Going from TTGCAC to CGGTCT, the binding signal falls from 1.22 fold enrichment (6-mer frequency, TF over GST control) to 1.09 fold enrichment (6-mer frequency, TF over GST control).

Compared with TCCTTA, CCGCTA is lower in binding signal: 1.75 fold enrichment (6-mer frequency, TF over GST control) for the first, 1.38 fold enrichment (6-mer frequency, TF over GST control) for the second.

Compared with TGCGAC, CCCCGG is higher in binding signal: 1.15 fold enrichment (6-mer frequency, TF over GST control) for the first, 1.28 fold enrichment (6-mer frequency, TF over GST control) for the second.

First: CACCCG
Second: TGCACC
The binding signal of the first is higher: 1.28 fold enrichment (6-mer frequency, TF over GST control) for the first, 1.2 fold enrichment (6-mer frequency, TF over GST control) for the second.

First: TGGGCT
Second: CCAAAT
The binding signal of the first is higher: 1.28 fold enrichment (6-mer frequency, TF over GST control) for the first, 1.05 fold enrichment (6-mer frequency, TF over GST control) for the second.

First: ATGTCC
Second: TGATCC
The binding signal of the first is higher: 2.05 fold enrichment (6-mer frequency, TF over GST control) for the first, 1.63 fold enrichment (6-mer frequency, TF over GST control) for the second.

First: TACAAG
Second: TTCACA
The binding signal of the first is lower: 1.1 fold enrichment (6-mer frequency, TF over GST control) for the first, 1.25 fold enrichment (6-mer frequency, TF over GST control) for the second.

Each sequence was assayed against T3, ETV7 (Homo sapiens, UniProt Q9Y603 1-341) in the same assay as above. Conditions: protein: recombinant; tags: N-terminal GST; dsDNA, one strand shown.
T3 sequence: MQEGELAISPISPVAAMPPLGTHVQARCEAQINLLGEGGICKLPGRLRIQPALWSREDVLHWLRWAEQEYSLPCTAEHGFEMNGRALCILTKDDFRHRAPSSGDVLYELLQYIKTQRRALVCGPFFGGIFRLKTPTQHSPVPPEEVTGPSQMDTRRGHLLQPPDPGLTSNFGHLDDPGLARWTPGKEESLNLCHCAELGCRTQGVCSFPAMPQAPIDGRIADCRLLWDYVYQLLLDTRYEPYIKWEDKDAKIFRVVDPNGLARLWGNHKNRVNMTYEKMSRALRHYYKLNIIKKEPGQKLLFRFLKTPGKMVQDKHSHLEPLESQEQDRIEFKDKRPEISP
In short: as §1

Going from TTTCAA to AATCAG, the binding signal falls from 1.3 fold enrichment (6-mer frequency, TF over GST control) to 1.12 fold enrichment (6-mer frequency, TF over GST control).

Compared with TAAAGA, ACATAC is higher in binding signal: 1.08 fold enrichment (6-mer frequency, TF over GST control) for the first, 1.12 fold enrichment (6-mer frequency, TF over GST control) for the second.

Compared with GCCTTT, TTTGTC is higher in binding signal: 1.18 fold enrichment (6-mer frequency, TF over GST control) for the first, 1.35 fold enrichment (6-mer frequency, TF over GST control) for the second.

Compared with CCCACG, CTGACA is higher in binding signal: 1.18 fold enrichment (6-mer frequency, TF over GST control) for the first, 1.37 fold enrichment (6-mer frequency, TF over GST control) for the second.

Compared with ACTGGC, CTCCAT is lower in binding signal: 1.21 fold enrichment (6-mer frequency, TF over GST control) for the first, 1.13 fold enrichment (6-mer frequency, TF over GST control) for the second.

Going from GCTCTT to CCTCGC, the binding signal falls from 1.56 fold enrichment (6-mer frequency, TF over GST control) to 1.48 fold enrichment (6-mer frequency, TF over GST control).

First: ATGTGT
Second: ACTCAT
The binding signal of the first is lower: 1.09 fold enrichment (6-mer frequency, TF over GST control) for the first, 1.27 fold enrichment (6-mer frequency, TF over GST control) for the second.

Compared with TAAACA, GTAATC is lower in binding signal: 1.24 fold enrichment (6-mer frequency, TF over GST control) for the first, 1.17 fold enrichment (6-mer frequency, TF over GST control) for the second.

Compared with CCGATC, TTTGGG is lower in binding signal: 1.31 fold enrichment (6-mer frequency, TF over GST control) for the first, 1.29 fold enrichment (6-mer frequency, TF over GST control) for the second.

First: CCGGAA
Second: ACGACA
The binding signal of the first is higher: 5.01 fold enrichment (6-mer frequency, TF over GST control) for the first, 1.05 fold enrichment (6-mer frequency, TF over GST control) for the second.

First: TAACCA
Second: ACTGCA
The binding signal of the first is higher: 1.09 fold enrichment (6-mer frequency, TF over GST control) for the first, 1.07 fold enrichment (6-mer frequency, TF over GST control) for the second.

First: ATTGTC
Second: AGGAAA
The binding signal of the first is lower: 1.23 fold enrichment (6-mer frequency, TF over GST control) for the first, 1.46 fold enrichment (6-mer frequency, TF over GST control) for the second.

Compared with AGATGC, ATTCAG is lower in binding signal: 1.03 fold enrichment (6-mer frequency, TF over GST control) for the first, 1.02 fold enrichment (6-mer frequency, TF over GST control) for the second.

First: TTGCAC
Second: CGGTCT
The binding signal of the first is higher: 1.26 fold enrichment (6-mer frequency, TF over GST control) for the first, 1.11 fold enrichment (6-mer frequency, TF over GST control) for the second.

First: TCCTTA
Second: CCGCTA
The binding signal of the first is higher: 1.59 fold enrichment (6-mer frequency, TF over GST control) for the first, 1.36 fold enrichment (6-mer frequency, TF over GST control) for the second.

Compared with TGCGAC, CCCCGG is lower in binding signal: 1.29 fold enrichment (6-mer frequency, TF over GST control) for the first, 1.18 fold enrichment (6-mer frequency, TF over GST control) for the second.

First: CACCCG
Second: TGCACC
The binding signal of the first is higher: 1.15 fold enrichment (6-mer frequency, TF over GST control) for the first, 1.02 fold enrichment (6-mer frequency, TF over GST control) for the second.

Compared with TGGGCT, CCAAAT is lower in binding signal: 1.49 fold enrichment (6-mer frequency, TF over GST control) for the first, 1.06 fold enrichment (6-mer frequency, TF over GST control) for the second.

First: ATGTCC
Second: TGATCC
The binding signal of the first is higher: 1.71 fold enrichment (6-mer frequency, TF over GST control) for the first, 1.12 fold enrichment (6-mer frequency, TF over GST control) for the second.

Going from TACAAG to TTCACA, the binding signal rises from 1.02 fold enrichment (6-mer frequency, TF over GST control) to 1.29 fold enrichment (6-mer frequency, TF over GST control).
